From PubChem
PKA-R1A activ = activates the PKA-R1A holoenzyme complex. P00514+P68181. PKA-R1A dissociation, Cy5-IP20 fluorescence polarization; scaled: DMSO 0%, 113 µM cGMP 100%. activation, % at 11.4 µM. 0.083% of 340,000 active. AID 504707;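 active means percent activation above the mean of all tested compounds plus 3 SD, cut at about 19% in these data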;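 further: higher means more PKAc released from R1A so a rise in polarization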
MsrA inh = bovine MsrA inhibition; purified bovine MsrA, absorbance read-out; inhibition, % at 15.5 µM; 0.75% of 360,000 active; in the data active means inhibition above about 4.5%;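 further: 0% = vehicle wells with enzyme and 100% = reference inhibitor wells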
Mot1-301 SUMO = inhibitors of SUMOylation pathway: yeast Mot1-301 growth rescue; AID 2716; 1% of 320,000 active; growth rescue, % at 18.8 µM; S. cerevisiae Mot1-301 growth rescue, ATP luminescence, 38.5C; percent above DMSO median, 100 means doubled;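 active means every valid replicate shows activation above 250% relative to neutral control wells; inactive means the rest, any valid replicate at or below 250%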;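 further: OY570 slx delta 5 strain wells were the positive control but not used for scaling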
PKA-R2B activ = PKA-R2B complex activation; AID 504700; PKA-R2B holoenzyme dissociation, Cy5-IP20 fluorescence polarization; R2B truncated from residue 108, S112A mutant; 0% DMSO only, 100% 113 µM cGMP; 0.079% of 340,000 active; activation, % at 11.4 µM;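 active means activation above a cutoff set at the mean over all compounds plus 3 SD, cut at about 18% in these data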;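 further: higher means more holoenzyme dissociation and a rise in polarization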
Target sequence (P31323 whole entry, looked up, other chains not shown, the tested form may be a part): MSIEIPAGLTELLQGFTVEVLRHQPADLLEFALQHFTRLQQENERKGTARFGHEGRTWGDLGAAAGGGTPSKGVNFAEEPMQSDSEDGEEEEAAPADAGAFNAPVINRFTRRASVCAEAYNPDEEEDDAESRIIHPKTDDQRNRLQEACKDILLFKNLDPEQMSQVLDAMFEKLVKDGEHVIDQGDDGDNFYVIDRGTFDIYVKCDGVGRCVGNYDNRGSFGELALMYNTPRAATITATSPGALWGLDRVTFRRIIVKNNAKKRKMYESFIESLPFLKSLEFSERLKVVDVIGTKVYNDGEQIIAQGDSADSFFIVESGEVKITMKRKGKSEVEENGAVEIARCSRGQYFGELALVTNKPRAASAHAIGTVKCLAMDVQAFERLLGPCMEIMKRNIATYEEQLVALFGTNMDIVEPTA
MsrA act = bovine methionine sulfoxide reductase A activation; purified bovine MsrA, absorbance read-out; AID 602163; 0.3% of 360,000 active; activation, % at 10.6 µM; in the data active means activation above about 7.5%;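 further: 0% = vehicle and 100% = reference activator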
MsrA act confirm = bovine methionine sulfoxide reductase A activation confirmed | shares compounds with MsrA act | purified bovine MsrA, absorbance read-out | activation, % at 10.6 µM | 12% of 1,000 active; in the data active means activation above about 4%;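 further: enzyme coupled to thioredoxin and thioredoxin reductase with NADPH; 0% = vehicle wells and 100% = reference activator wells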
An asterisk follows results filed as active; x = no result given. A selection: hits, their analogues and other compounds. The true share with any hit is near 2%.

SMILES	PKA-R1A activ	MsrA inh	Mot1-301 SUMO	PKA-R2B activ	MsrA act	MsrA act confirm
CCOC(=O)N1CCN(C(=O)C[C@H]2C[C@@]3(C(=O)OC)C(=C[C@H](C(C)C)O[C@@H]3C3CC3)N(Cc3ccccc3)C2=O)CC1	x	-1	x	x	x	x
CCNc1nc(NCC)nc(N/N=C/c2ccc(O)c(O)c2)n1	-13	2	2	4	-5	x
CCOc1ccc(NC(=O)CSCc2cnn(-c3ccccc3)c2-n2cccc2)cc1	-1	0	1	-9	8.8*	1
COc1ccc(N2CCN(Cc3cc4c(cc3O)CCC4)CC2)cc1	3	1	-5	-10	14*	0
COCCCn1cnn2c(=O)c3ccccc3nc2c1=O	x	1	x	x	x	x
CC(C)C[C@@H](CO)N1CCN(Cc2ccc(Br)cc2)CCC1=O	6	-1	6	-1	1	x
CC(C)c1ccc(Nc2n[nH]c(=S)s2)cc1	x	1	x	x	8.6*	0
NC(=O)c1ccccc1OCc1cccc2ccccc12	-7	0	-3	10	-3	x
O=C(NCc1ccc(F)cc1)c1cc(C2CCCN(C(=O)c3ccc4ccccc4c3)C2)on1 (stereo not given)	x	-1	x	x	-2	x
c1ccc(Sc2nc(N3CCCCC3)nc(N3CCCCC3)n2)nc1	-4	-1	19	1	9.3*	1
CN(C)c1ccc(C=c2c3ccccc3n3c2cc(-c2ccccc2)[n+]3C)cc1	0	2	x	9	9.8*	1
C=CCn1cccc(C(=O)Nc2ccc(C)c(C)c2)c1=O	4	2	-2	5	-5	x
O=C1N[C@@H](Cc2ccccc2)COC(=O)[C@H](Cc2ccc(F)cc2)C/C=C\C[C@H]1CC(=O)N(CCO)Cc1ccccc1	0	-2	-16	2	19*	-1
CC(=O)c1ccc(Nc2nc3ccc(C)cc3n3cnnc23)cc1	-2	-1	-1	4	8.2*	-1
Fc1ccc(-c2nnc(SCc3ncc(-c4ccccc4)o3)n2CC2CCCO2)cc1 (stereo not given)	-5	0	-13	-9	11*	2
COc1ccc(S(=O)(=O)c2c(C)c(NS(=O)(=O)c3ccccc3)cc(C)c2O)cc1	-8	1	-9	5	-9	x
O=c1c2ccccc2sn1-c1cccc(Cl)c1	-12	1	x	2	12*	5.8*
CN(C)c1nc(OCCNC(=O)Nc2ccccc2)nc(N2CCOCC2)n1	-16	0	x	0	16*	-1
COc1cccc(C2=Cc3ccc(F)cc3C(CC(C)=O)N2c2ccc(C#CC3(O)CCCCC3)cc2)c1 (stereo not given)	x	1	x	x	8.1*	-2
O=C(OCC(=O)c1c[nH]c2ccccc12)c1ccc([N+](=O)[O-])s1	-9	4	22	-11	16*	6.6*
Cc1ccc(OCC(=O)Nc2cc(-c3nn4c(C)nnc4s3)ccc2C)cc1	-6	1	3	0	9.7*	-1
O=C(O)[C@@H]1Cc2ccccc2N1	7	1	-6	1	8.2*	-2
COC(=O)[C@]12C[C@H](CC(=O)NCCCN3CCCC3=O)C(=O)N(CCC3=CCCCC3)C1=C[C@H](C(C)(C)C)O[C@@H]2C	x	1	x	x	x	x
O=C1C2C3C=CC(C3)C2C(=O)N1c1ccc(-c2nc(-c3ccccc3)nc3ccccc23)cc1 (stereo not given)	x	-1	x	x	x	x
CCOC(=O)c1sc2ncn(C(CC)C(=O)OC)c(=O)c2c1C (stereo not given)	-16	2	8	-3	-1	x
SMILES	PKA-R1A activ	MsrA inh	Mot1-301 SUMO	PKA-R2B activ	MsrA act	MsrA act confirm
Cc1cc(C)nc(SCC(=O)Nc2cc(C)on2)n1	3	1	17	-5	-2	x
COc1cc(NC(=O)[C@@H](Cc2ccccc2)NC(=O)[C@H]2O[C@@H](n3ccc(=O)[nH]c3=O)[C@H](O)[C@@H]2O)cc(OC)c1OC	x	0	x	x	x	x
COc1ccc(NC(=O)c2ccc([N+](=O)[O-])cc2[N+](=O)[O-])c(OC)c1	-1	2	14	3	11*	1
Cc1cc(N2CCN(C(=O)OC(C)(C)C)C[C@@H]2C)ccc1N1CCN(Cc2ccccc2)[C@@H](C)C1	x	1	x	x	x	x
Cc1ccc(S(=O)(=O)N2CC3=C(c4ccccc4)CC4(C)C(=O)C(C)(C)CC4=C3C2)cc1 (stereo not given)	x	0	x	x	x	x
CCCC(=O)N(Cc1cc2cc(OC)ccc2[nH]c1=O)c1ccccc1OC	0	2	x	1	-4	x
Cc1cccc(NC(=O)NC(=O)c2ccccc2)n1	8	0	-4	-1	8.1*	1
COc1ccccc1C(=O)NCCC(=O)NCCCSc1ccccc1	-8	0	185	-2	9.8*	0
O=C(/C=C/c1cccc([N+](=O)[O-])c1)NCCSCc1ccccc1Cl	-6	1	5	1	-9	x
CC(=O)Nc1ccc2c(=O)n(-c3ccccc3)sc2c1	-3	4	x	0	7.7*	4
CC(=O)NCC(=O)OCc1ccc([N+](=O)[O-])cc1	3	2	264	6	0	x
O=C1CCC(C(=O)N2CCCC2)CN1Cc1cccc(C(F)(F)F)c1 (stereo not given)	-6	-1	-5	4	9.8*	2
Cn1c(SCCOc2ccccc2Cl)nnc1-c1ccncc1	-2	-2	11	5	8.5*	0
CCOC(=O)Nc1sc2nc(C)cc(C)c2c1-n1cccc1	-1	0	8	-1	-3	x
CC(C)(C)S(=O)(=O)N1C[C@@H]2CC(=O)C=C2[C@H]1CCO	x	1	x	x	x	x
O=Nc1ccc(NOC(=O)c2ccccc2Br)cc1	-5	2	30	6	10*	-1
CCN1CCN(C(=O)Nc2ccc(Cc3ccc(NC(=O)N4CCN(CC)CC4)cc3)cc2)CC1	-7	1	0	4	8.2*	1
CC(C)OC(=O)c1sc2nc(-c3ccccc3)ccc2c1N	-3	1	-3	-8	8.8*	0
Cc1csc(CNc2ncnc3ccc(-c4cccnc4)cc23)c1	0	-1	-7	-6	-2	x
CC1=C(C(=O)N2CCCCCC2)CC(CC(=O)NCc2ccco2)C(=O)N1Cc1ccccc1 (stereo not given)	x	-1	x	x	-3	x
CCCCCn1c(=O)c2ccccc2n2c(=S)[nH]nc12	3	0	-14	3	9.6*	-3
C[C@H]1NS(=O)(=O)c2cccc(Cl)c2O[C@@H]1c1ccccc1	x	0	x	x	x	x
CC1=C(C(N)=O)C(c2ccc(Cl)c(Cl)c2)n2ncnc2N1 (stereo not given)	3	0	50	4	7.9*	-1
CCCn1c(N)c(N(CCOC)C(=O)c2ccc(N3CCCC3=O)cc2)c(=O)[nH]c1=O	-14	-1	-16	-16	7.9*	1
CCCCCn1cnc2sc(CC)cc2c1=O	-4	-1	-7	3	14*	3
